Source: the supplement of paper PMC8975748
Structures can show the parent of a compound that is named as a salt. ± gives the standard deviation of the averaged measurements.

Legend:
[1] = tested on: Saccharomyces cerevisiae BY4741 SeMeCo community; experiment: mean cell size (pixel area) (pixels); higher = larger cells; conditions: 10 µM; 24 h; SM minimal medium
In short: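 A fluorescent Saccharomyces cerevisiae BY4741 community carrying four plasmids was used, with each plasmid complementing one auxotrophy and bearing a fluorescent marker. An overnight preculture at OD600 = 1.0 was diluted to OD600 = 0.3, and 70 µl went into 384-well plates acoustically predosed with drug (final 10 µM) in SM medium for 24 h. After paraformaldehyde fixation, cells were imaged by automated confocal microscopy and analysed in Harmony, giving the mean cell pixel area per well. Each value is the average of 3 replicates. Same SeMeCo high-content imaging drug screen: Selleck FDA-approved drugs at 10 µM, 24 h in SM medium, 384-well plates, 3 replicates.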

[2] = tested on: Saccharomyces cerevisiae BY4741 SeMeCo community; experiment: z-score of prototroph abundance vs DMSO median; higher = larger share of this subpopulation than in DMSO controls; conditions: 10 µM; 24 h; SM minimal medium; subpopulation (auxotrophy): Prototroph
In short: (§1)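 Scoring was based on each subpopulation's abundance, expressed as a z-score against the vehicle-well median. A Saccharomyces cerevisiae BY4741 community with four plasmids, each restoring one auxotrophy and encoding a distinct fluorescent protein, was pre-grown overnight to OD600 1.0, diluted to 0.3, and added at 70 µl to 384-well plates acoustically predosed with library drugs (10 µM final). It then grew 24 h in minimal SM medium before paraformaldehyde fixation and automated confocal microscopy, with single-auxotroph fluorescent strains setting thresholds and autofluorescence correction.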

[3] = tested on: Saccharomyces cerevisiae BY4741 SeMeCo community; experiment: z-score of subpopulation abundance vs DMSO median, subpopulation auxotrophic for M; higher = larger share of this subpopulation than in DMSO controls; conditions: 10 µM; 24 h; SM minimal medium; subpopulation (auxotrophy): M
In short: as §1

[4] = tested on: Saccharomyces cerevisiae BY4741 SeMeCo community; experiment: z-score of subpopulation abundance vs DMSO median, subpopulation auxotrophic for U; higher = larger share of this subpopulation than in DMSO controls; conditions: 10 µM; 24 h; SM minimal medium; subpopulation (auxotrophy): U
In short: as §1

[5] = tested on: Saccharomyces cerevisiae BY4741 SeMeCo community; experiment: z-score of subpopulation abundance vs DMSO median, subpopulation auxotrophic for H; higher = larger share of this subpopulation than in DMSO controls; conditions: 10 µM; 24 h; SM minimal medium; subpopulation (auxotrophy): H
In short: as §1

[6] = tested on: Saccharomyces cerevisiae BY4741 SeMeCo community; experiment: z-score of subpopulation abundance vs DMSO median, subpopulation auxotrophic for LU; higher = larger share of this subpopulation than in DMSO controls; conditions: 10 µM; 24 h; SM minimal medium; subpopulation (auxotrophy): LU
In short: as §1

[7] = tested on: Saccharomyces cerevisiae BY4741 SeMeCo community; experiment: z-score of subpopulation abundance vs DMSO median, subpopulation auxotrophic for LM; higher = larger share of this subpopulation than in DMSO controls; conditions: 10 µM; 24 h; SM minimal medium; subpopulation (auxotrophy): LM
In short: as §1

[8] = tested on: Saccharomyces cerevisiae BY4741 SeMeCo community; experiment: z-score of subpopulation abundance vs DMSO median, subpopulation auxotrophic for HM; higher = larger share of this subpopulation than in DMSO controls; conditions: 10 µM; 24 h; SM minimal medium; subpopulation (auxotrophy): HM
In short: as §1

[9] = tested on: Saccharomyces cerevisiae BY4741 SeMeCo community; experiment: z-score of subpopulation abundance vs DMSO median, subpopulation auxotrophic for UM; higher = larger share of this subpopulation than in DMSO controls; conditions: 10 µM; 24 h; SM minimal medium; subpopulation (auxotrophy): UM
In short: as §1

[10] = tested on: Saccharomyces cerevisiae BY4741 SeMeCo community; experiment: z-score of subpopulation abundance vs DMSO median, subpopulation auxotrophic for HL; higher = larger share of this subpopulation than in DMSO controls; conditions: 10 µM; 24 h; SM minimal medium; subpopulation (auxotrophy): HL
In short: as §1

[11] = tested on: Saccharomyces cerevisiae BY4741 SeMeCo community; experiment: z-score of subpopulation abundance vs DMSO median, subpopulation auxotrophic for HLU; higher = larger share of this subpopulation than in DMSO controls; conditions: 10 µM; 24 h; SM minimal medium; subpopulation (auxotrophy): HLU
In short: as §1

[12] = tested on: Saccharomyces cerevisiae BY4741 SeMeCo community; experiment: z-score of subpopulation abundance vs DMSO median, subpopulation auxotrophic for HLM; higher = larger share of this subpopulation than in DMSO controls; conditions: 10 µM; 24 h; SM minimal medium; subpopulation (auxotrophy): HLM
In short: as §1

[13] = tested on: Saccharomyces cerevisiae BY4741 SeMeCo community; experiment: z-score of subpopulation abundance vs DMSO median, subpopulation auxotrophic for HUM; higher = larger share of this subpopulation than in DMSO controls; conditions: 10 µM; 24 h; SM minimal medium; subpopulation (auxotrophy): HUM
In short: as §1

[14] = tested on: Saccharomyces cerevisiae BY4741 SeMeCo community; experiment: z-score of subpopulation abundance vs DMSO median, subpopulation auxotrophic for LUM; higher = larger share of this subpopulation than in DMSO controls; conditions: 10 µM; 24 h; SM minimal medium; subpopulation (auxotrophy): LUM
In short: as §1

[15] = tested on: Saccharomyces cerevisiae BY4741 SeMeCo community; experiment: z-score of subpopulation abundance vs DMSO median, subpopulation auxotrophic for HLUM; higher = larger share of this subpopulation than in DMSO controls; conditions: 10 µM; 24 h; SM minimal medium; subpopulation (auxotrophy): HLUM
In short: as §1

[16] = tested on: Saccharomyces cerevisiae BY4741 SeMeCo community; experiment: z-score of subpopulation abundance vs DMSO median, subpopulation auxotrophic for HU; higher = larger share of this subpopulation than in DMSO controls; conditions: 10 µM; 24 h; SM minimal medium; subpopulation (auxotrophy): HU
In short: as §1

[17] = tested on: Saccharomyces cerevisiae BY4741 SeMeCo community; experiment: z-score of subpopulation abundance vs DMSO median, subpopulation auxotrophic for L; higher = larger share of this subpopulation than in DMSO controls; conditions: 10 µM; 24 h; SM minimal medium; subpopulation (auxotrophy): L
In short: as §1

Row | SMILES | mean cell size [1] | z-score of prototroph abundance [2] | z-score of subpopulation abundance [3] | z-score of subpopulation abundance [4] | z-score of subpopulation abundance [5] | z-score of subpopulation abundance [6] | z-score of subpopulation abundance [7] | z-score of subpopulation abundance [8] | z-score of subpopulation abundance [9] | z-score of subpopulation abundance [10] | z-score of subpopulation abundance [11] | z-score of subpopulation abundance [12] | z-score of subpopulation abundance [13] | z-score of subpopulation abundance [14] | z-score of subpopulation abundance [15] | z-score of subpopulation abundance [16] | z-score of subpopulation abundance [17]
1 | COCCCOc1ccnc(C[S+]([O-])c2nc3ccccc3[nH]2)c1C (centres undefined) [Rabeprazole] | 12.5 ± 0.21 | -0.81 | -1.07 | 0.43 | 2.01 | 1.56 | -0.33 | 0.01 | -0.92 | 1.62 | 1.71 | 0.32 | 0.23 | 0.63 | 0 | – | –
2 | CN1CCN(C2=Nc3cc(Cl)ccc3Nc3ccccc32)CC1 [Clozapine] | – | 0.32 | -0.47 | 0.17 | – | -1.03 | -0.26 | -0.07 | 0.28 | 0.94 | -0.01 | -0.52 | 0.23 | 0.32 | -0.29 | -0.45 | –
3 | Cc1cccc(C)c1OCC(C)N (centres undefined) [Mexiletine HCl] | 12.3 ± 0.13 | 0.5 | -0.98 | 0.62 | -0.52 | 0.44 | – | -0.64 | -0.36 | -0.55 | -0.19 | -1.23 | -0.49 | -0.37 | -0.35 | 0.61 | –
4 | CCNC(=O)[C@@H]1CCCN1C(=O)[C@H](CCCNC(=N)N)NC(=O)[C@H](CC(C)C)NC(=O)[C@@H](CC(C)C)NC(=O)[C@H](Cc1ccc(O)cc1)NC(=O)[C@H](CO)NC(=O)[C@H](Cc1c[nH]c2ccccc12)NC(=O)[C@H](Cc1c[nH]cn1)NC(=O)[C@@H]1CCC(=O)N1 [Leuprolide Acetate] | 12.5 ± 0.15 | -0.62 | 0.38 | 0.31 | 0.67 | -0.03 | – | 0.95 | – | 0.14 | 0.54 | 0.28 | 0.45 | 0.35 | 0.75 | 1.03 | –
5 | CN(C)c1ccc(O)c2c1C[C@H]1C[C@H]3[C@H](N(C)C)C(=O)C(C(N)=O)=C(O)[C@@]3(O)C(=O)C1=C2O [Minocycline HCl] | – | – | 0.32 | – | -0.15 | 0.63 | 0.75 | -0.22 | 0.25 | 0.73 | 0.06 | 0.31 | -0.12 | 0.3 | 0.19 | – | –
6 | C[C@@H]1O[C@@H]1P(=O)(O)O [Fosfomycin Disodium] | 12 ± 0.14 | 0.42 | -0.48 | -0.22 | 0.63 | 0.6 | – | -0.52 | -0.18 | 0.86 | 0.52 | -0.12 | -0.19 | 0.06 | -0.05 | 0.04 | –
7 | Cc1ncc([N+](=O)[O-])n1C [Dimetridazole] | 12.5 ± 0.19 | 0.38 | -0.26 | -0.07 | – | -0.31 | -0.99 | -0.42 | -0.37 | -0.32 | -0.59 | 0.46 | 0.28 | -1.1 | – | 0.17 | –
8 | COc1ccc2[nH]c([S@@+]([O-])Cc3ncc(C)c(OC)c3C)nc2c1 [NEXIUM (esomeprazole magnesium)] | 12.5 ± 0.14 | -0.6 | 0.2 | -0.8 | 3.24 | 0.11 | – | 0.8 | -1.82 | 1.91 | 1.46 | 1.32 | -0.41 | 0.51 | -0.44 | 0.68 | –
9 | Nc1nc2c(ncn2COCCO)c(=O)[nH]1 [Aciclovir] | 12.5 ± 0.32 | – | -0.02 | -0.49 | – | 0.29 | – | -0.46 | -0.79 | -0.76 | -0.88 | -0.49 | -1.32 | 0.25 | – | – | –
10 | CCN[C@@H]1C[C@H](N)[C@@H](O[C@H]2OC(CN)=CC[C@H]2N)[C@H](O)[C@H]1O[C@H]1OC[C@](C)(O)[C@H](NC)[C@H]1O [Netilmicin Sulfate] | 12.1 ± 0.17 | -0.66 | 1.38 | – | -0.25 | 0.47 | 0.44 | – | 0.17 | -0.24 | 0.09 | 1.14 | 0.71 | 0.72 | 0.72 | – | –
11 | Cc1cc(/C=C/c2ccc3cc(N(C)C)ccc3[n+]2C)c(C)n1-c1ccccc1 [pyrvinium] | 12.38 ± 0.085 | 0.55 | 0.61 | 0.84 | -3.04 | 0.05 | -0.19 | – | 1.08 | -1.44 | -0.46 | -0.3 | -0.73 | -0.14 | -0.49 | -0.67 | –
12 | Oc1c(Cl)cc(Cl)c2cccnc12 [Chloroxine] | 13.6 ± 0.85 | -16.8 | 3.4 | -1.29 | 13.2 | – | 10.6 | 28.2 | 1.02 | 21.7 | 33.8 | 45.7 | 19.8 | 17.1 | 32.5 | 12.7 | -0.75
13 | CCCCCNC(=N)N/N=C/c1c[nH]c2ccc(OC)cc12 [Tegaserod Maleate] | 12.23 ± 0.022 | -1.66 | 1.25 | -1.24 | 0.7 | – | 1.85 | 1.48 | -0.55 | 2.5 | 1.26 | 1.63 | 0.89 | 1.92 | 1.76 | 0.48 | 2.04
14 | O=S1(=O)CCN(CN2CCS(=O)(=O)NC2)CN1 [Taurolidine] | 12.5 ± 0.25 | – | -0.34 | 0.64 | – | – | -0.78 | -1.08 | 0.3 | -1.35 | -0.43 | -0.64 | -0.52 | -0.43 | -0.55 | 0.18 | -0.57
15 | C=CC1=C(C(=O)O)N2C(=O)[C@@H](NC(=O)/C(=N\OCC(=O)O)c3csc(N)n3)[C@H]2SC1 [Cefixime] | 12.52 ± 0.039 | 0.71 | -0.61 | 0.43 | -0.5 | – | -0.13 | -0.97 | -0.25 | -0.16 | -0.72 | -0.25 | -0.75 | -1.01 | -0.73 | – | -0.33
